An excerpt weighted towards active compounds, which were near 7.5% of everything screened.
Giardia FBPA inh = inhibitors of Giardia lamblia fructose-1,6-bisphosphate aldolase | A8B2U2 | purified Giardia FBPA | Potency, µM (doses to about 59.6 µM), for inactives: at the top dose activity, negative = inhibition, hits mostly inhibitors | 290,000 tested, 0.71% active; note: potency is the fitted concentration of half-maximal effect; nearly all actives have a fitted effect of over 55% in size
Target sequence (A8B2U2 whole entry, looked up): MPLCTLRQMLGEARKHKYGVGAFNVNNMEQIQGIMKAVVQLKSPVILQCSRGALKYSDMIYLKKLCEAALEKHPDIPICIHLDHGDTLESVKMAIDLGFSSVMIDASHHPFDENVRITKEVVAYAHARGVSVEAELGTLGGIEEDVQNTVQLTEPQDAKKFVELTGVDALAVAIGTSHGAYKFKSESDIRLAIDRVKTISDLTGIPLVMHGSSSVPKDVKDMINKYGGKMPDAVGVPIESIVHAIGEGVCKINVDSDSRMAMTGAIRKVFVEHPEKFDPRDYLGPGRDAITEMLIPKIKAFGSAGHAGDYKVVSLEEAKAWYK
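40 nM FBPA preincubated 10 min at RT with compound (up to 57.5 uM final), then substrate plus GAPDH/TPI/NAD/arsenate coupling and diaphorase/resazurin added. Fluorescence read after 20 min at RT, 525/598 nm.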
HCV inh = HCV inhibition. Huh7.5.1 HCVcc-Cre infection, luciferase reporter, 44 h. Potency, µM (series often up to 41.8 µM), for inactives: at the highest dose activity change, negative = inhibition, actives largely listed as inhibitors. 340,000 tested, 3.4% active. AID 651820; note: potency is the fitted concentration of half-maximal effect
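A cell-based infection assay in which seeded cells (1,000 per well) receive test compound after 4 h, are inoculated with HCVcc-Cre at approximately 0.5 moi, and are incubated 44 h before luminescence detection.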
HCMV inh = human cytomegalovirus inhibition; HFF cells, HCMV-luciferase reporter, 72 h; hits give low values; activity change, negative = inhibition, % at 57.5 µM; 410,000 tested, 4.5% active; AID 1259415; in the data active = activity change below about -60%; inconclusive = no clear call, values can overlap the other calls; inactive = above about -39%
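Human foreskin fibroblasts infected with luciferase-reporter HCMV at MOI 1 PFU/cell, compounds at two doses. Luciferase measured 72 h post infection; normalized to buffer-only basal and Salinomycin (10uM) controls.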
VACV mCherry inh = inhibitors of vaccinia virus infection (mCherry reporter signal); AID 720579; Vaccinia virus mCherry reporter infection, fluorescence; Potency, µM (doses to about 36.5 µM), inactives show at the top dose activity change, negative = inhibition, usual class: inhibitors; 310,000 tested, 0.63% active; calls by dose curve; tested in A549 cells; note: potency is the fitted concentration of half-maximal effect; nearly all actives have a fitted effect of over 35% in size
Vaccinia Venus = vaccinia inhibition (Venus reporter) | Vaccinia virus Venus reporter expression, fluorescence | Potency, µM (highest dose often 36.5 µM), for the others: at the top dose activity change, negative = inhibition, usual class: inhibitors | AID 720580 | 330,000 tested, 0.46% active; calls by dose curve; tested in A549 cells; note: potency is the fitted concentration of half-maximal effect; nearly all actives have a fitted effect of over 30% in size
FMDV inh = antivirals against foot and mouth disease virus | FMDV antiviral cell-based qHTS | Potency, µM (titrated, usually from 57.9 µM), for inactives: at the highest dose activity change, negative = inhibition, hits mostly inhibitors | 410,000 tested, 1.2% active; calls by dose curve; tested in HEK293T cells; note: read-out not given here; potency is the fitted concentration of half-maximal effect; nearly all actives have a fitted effect of over 45% in size
* marks the source's active call; other numbers are inactive results; ! = not active in a repeat; [ ] = dose if it differs, or a comment. Unless noted, calls come from the whole dose curve; as a rule, active = well fitted curve in the direction sought with a large enough effect; inconclusive = small, poorly fitted or top-dose-only effect, or another doubt; inactive = no such curve, though single readings can be large; an effect the other way counts as inactive or inconclusive. % is set by controls: 0 for no effect and ±100 for the full control effect.

Screening O=C(Cn1cnc2ccccc21)Nc1ccc2c(c1)OCCCO2 returned HCV inh 11.2µM*, HCMV inh inconclusive and FMDV inh -5.7%.
Screening CCn1cc(C(=O)NCCCN2CCCC2)c(=O)c2cc(S(=O)(=O)N3CCc4ccccc4C3)ccc21 returned Giardia FBPA inh -11.9%, HCV inh 14.1µM*, HCMV inh -4.4 and FMDV inh -10.5%.
Screening Cn1nc(-c2ccc(N3CCCCC3)c(NC(=O)c3ccco3)c2)c2ccccc2c1=O returned Giardia FBPA inh -9.4%, HCV inh 7.08µM*!, HCMV inh -28.9, VACV mCherry inh inactive, Vaccinia Venus -16.0% and FMDV inh 0.0%.
CC1CCC2(CC1)NC(=O)N(CC(=O)N1c3ccccc3CC1C)C2=O (stereo not given) was read as HCV inh 19.5%, HCMV inh -71.2*, VACV mCherry inh -14.2%, Vaccinia Venus -22.1% and FMDV inh -17.9%.
For O=C1c2ccccc2C(=O)c2c1ncn2-c1ccccc1 the results were Giardia FBPA inh inconclusive, HCV inh inconclusive, HCMV inh -67.6*, VACV mCherry inh inconclusive, Vaccinia Venus inconclusive and FMDV inh -14.6%.
Cn1ncc2c(Nc3ccccc3Cl)nc(Nc3ccccc3Cl)nc21 was read as Giardia FBPA inh 0.7%, HCV inh 6.31µM*, HCMV inh -17.1, VACV mCherry inh -23.4%, Vaccinia Venus -4.8% and FMDV inh -15.6%.
COC(=O)CCC(=O)OC1(C)C(=O)C2=CN(C(CO)CO)C(c3ccc(OC)cc3)=CC2=C(Br)C1=O (stereo not given) was read as Giardia FBPA inh 0.629µM* and HCMV inh 13.0.
For COc1ccc(CCC(=O)N2CCCC(Nc3ccc(C)c(C)c3)C2)cc1OC (stereo not given) the results were Giardia FBPA inh -2.8%, HCV inh -10.8%, HCMV inh -26.8, VACV mCherry inh inconclusive, Vaccinia Venus -5.4%[7.34 µM] and FMDV inh -7.4%.
Screening COc1ccc(CN2CCCC(n3cc(C(=O)N4CCCCC4)nn3)C2)c(OC)c1C (stereo not given) returned VACV mCherry inh -7.4%, Vaccinia Venus 7.1% and FMDV inh -3.6%.
For O=C1Nc2ccccc2C(=O)N(C2CCCC2)C1C(=O)NC1CC1 (stereo not given) the results were HCMV inh 16.8, VACV mCherry inh -1.7%, Vaccinia Venus -4.6% and FMDV inh -12.7%.
O=C(CN1C(=O)c2ccccc2S1(=O)=O)c1ccc(F)cc1 was read as Giardia FBPA inh 4.1%, HCV inh 8.6%, HCMV inh -67.5* and FMDV inh -67.6%.
Screening COc1cc(NC(=O)C2CCCCC2)c2ncccc2c1 returned Giardia FBPA inh -19.2%, HCV inh 10µM*, HCMV inh 23.8, Vaccinia Venus -8.2% and FMDV inh -6.4%.
For Nc1nc(SCC(=O)Nc2ccc([N+](=O)[O-])cc2Br)n[nH]1 the results were Giardia FBPA inh 7.1%, HCV inh -8.6%, HCMV inh 9.5, VACV mCherry inh -24.1%, Vaccinia Venus -15.6% and FMDV inh -10.8%.
For CN1CCN(c2ncc3nc(-c4ccc(F)cc4)c(=O)n(Cc4cccs4)c3n2)CC1 the results were Giardia FBPA inh -1.3% and FMDV inh -8.1%.
Screening CCOc1ccc(C(NC(=O)CC)c2c(O)ccc3ccccc23)cc1 (stereo not given) returned Giardia FBPA inh 14.4%, HCV inh 14.6%, HCMV inh 23.3 and FMDV inh 11.6%.
Screening CCOC1=C2[C@@H](CN(S(=O)(=O)c3ccc(C)cc3)[C@H]2c2cccc3ccccc23)[C@H]2C(=O)NC(=O)[C@H]2C1 returned HCMV inh -9.8, VACV mCherry inh inactive, Vaccinia Venus -9.9% and FMDV inh 37.2%.
`O=C(O)/C=C/c1cn(Cc2ccccc2)nc1-c1ccc(Cl)cc1` gave Giardia FBPA inh 12.8%, HCV inh -15.5%, HCMV inh 7.8, VACV mCherry inh inactive, Vaccinia Venus -1.3% and FMDV inh -6.5%.
For CCCNC(=O)C(Cc1ccccc1C)NC(=O)c1ccc(C(F)(F)F)cc1 (stereo not given) the results were HCV inh 10.2%, HCMV inh 25.7, VACV mCherry inh inactive, Vaccinia Venus -20.4% and FMDV inh -10.0%.
`COc1ccc(Cl)cc1NC(=O)Cc1ccc(NC(=O)N2CCCCc3ccccc32)cc1` gave HCMV inh 19.2, VACV mCherry inh -13.0%, Vaccinia Venus -12.6% and FMDV inh -14.6%.
For Cc1ccc(-c2c(C(=O)N3CCN(c4cccc(C)c4)C(C)C3)oc(=O)c3ccccc23)cc1 (stereo not given) the results were HCMV inh -70.1*, VACV mCherry inh -15.4%, Vaccinia Venus -14.0% and FMDV inh inconclusive.
CC(=O)CCSc1ncnc2sc(-c3ccccc3)cc12 was read as HCV inh -10.4%, HCMV inh -111.7*, VACV mCherry inh -28.7%, Vaccinia Venus -27.6% and FMDV inh -11.0%.
COc1cc(NC(=O)c2cc(C(C)C)on2)c(OC)cc1Cl was read as Giardia FBPA inh -9.2%, HCV inh 11.2µM*, HCMV inh 84.7, VACV mCherry inh -3.6%, Vaccinia Venus -4.1% and FMDV inh -8.3%.
Screening COc1ccc(-c2csc(N)n2)cc1 returned Giardia FBPA inh -1.3%, HCV inh inconclusive, HCMV inh -7.0, VACV mCherry inh 14.1µM*, Vaccinia Venus inconclusive and FMDV inh 40.7%.
For O=C1CCN(Cc2ccccc2)CCN1CCOc1ccccc1 the results were Giardia FBPA inh -2.2%, HCV inh inconclusive, HCMV inh -77.0*, VACV mCherry inh inactive, Vaccinia Venus -0.7% and FMDV inh 10.3%.
Screening CCCCN(CCCNC(=O)c1ccc2c(c1)NC(=O)CN2C)c1ccccc1 returned HCMV inh -98.3*, VACV mCherry inh -24.6%, Vaccinia Venus -24.1% and FMDV inh 22.4µM*.
`CC(C)C(=O)NC(NC(=S)Nc1cccc2cccnc12)C(Cl)(Cl)Cl` (stereo not given) gave HCV inh inconclusive, HCMV inh -8.6 and FMDV inh -5.1%.
Screening COC(=O)c1c(NC(=O)CSc2ncnc3[nH]ncc23)sc2c1CCC2 returned Giardia FBPA inh -0.8%, HCV inh 5.6%, HCMV inh -80.8*, VACV mCherry inh 7.0%, Vaccinia Venus 0.8% and FMDV inh 5.4%.
Screening COc1cc(Cl)ccc1OCc1cc(C(=O)N(C)Cc2cccc3cnccc23)no1 returned HCV inh 8.91µM*, HCMV inh inconclusive, VACV mCherry inh -22.1%, Vaccinia Venus -8.6% and FMDV inh inconclusive.
`O=S(=O)(c1ccc(F)cc1)c1nc(-c2ccco2)oc1Nc1ccc(F)cc1` gave Giardia FBPA inh -6.1%, HCV inh inconclusive, HCMV inh -73.6* and FMDV inh 7.1%.
`CCOc1cc(CNCCSc2nnnn2C)cc(Br)c1OCc1ccccc1` gave Giardia FBPA inh -19.5%, HCV inh 2.82µM*, HCMV inh 40.5, VACV mCherry inh -17.0%, Vaccinia Venus -28.4% and FMDV inh inconclusive.
Screening COc1ccc(C(=O)N/C(=C\c2cn(S(=O)(=O)N(C)C)c3ccccc23)C(=O)NCCCN2CCOCC2)cc1 returned Giardia FBPA inh -4.4%, HCV inh 4.1%, HCMV inh 29.6 and FMDV inh 5.3%.
For CC(C)(C)c1ccc(C(=O)NCC(=O)OCc2ccc([N+](=O)[O-])cc2)cc1 the results were Giardia FBPA inh 0.5%, HCV inh 16.1%, HCMV inh -10.5, VACV mCherry inh -0.1%, Vaccinia Venus -12.5% and FMDV inh -7.9%.
Screening Cc1[nH]nc(-c2ccc(OCc3cnn(-c4ccccc4)c3)c(C)c2O)c1Oc1ccccc1 returned Giardia FBPA inh 5.8%, HCV inh -28.9%, HCMV inh 31.5, VACV mCherry inh inconclusive, Vaccinia Venus inconclusive and FMDV inh inconclusive.

Compound activity (PubChem BioAssay)
